MITF primary: MITF inhibitors, primary screen, biochemical, AlphaScreen, human. AlphaScreen MITF homodimerization, bead proximity signal. inhibition, % at 2.6 µM. 650,000 compounds, 0.91% hits. AID 1259374, 2018; in the data active means inhibition above about 50%;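 further: 0% = vehicle wells with protein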
TEAD-YAP block: TEAD-YAP interaction inhibition, primary screen, TEAD-YAP interaction inhibitor project, luminescence, HEK-TIYL cells; AID 1259422, 2018; TEAD-Gal4/YAP UAS-luciferase luminescence; inhibition, % at 9.12 µM; 640,000 compounds, 1.4% hits; in the data active means inhibition above about 32%;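 further: 0% = median of test compound wells and 100% = reference inhibitor wells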
FBW7 activator: FBW7 E3 ligase activators, primary screen, biochemical, AlphaScreen, human; F-box/WD repeat-containing protein 7 (Homo sapiens), Q969H0; AlphaScreen FBW7–phospho-cyclin E peptide binding, activator screen; normalized activity (activation), % at 26.1 µM; 650,000 compounds, 0.13% hits; AID 1259310, 2017; in the data active means normalized activity above about 1.9%;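 further: purified mutant Fbw7 with reduced substrate affinity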
GPR151 ag: activators of human GPR151, primary screen, cell-based, PathHunter beta-arrestin, luminescence; AID 1508602, 2020; activation, % at 11.2 µM; PathHunter beta-arrestin GPR151 cells; 650,000 compounds, 1% hits; G-protein coupled receptor 151 (Homo sapiens), Q8TDV0; in the data active means activation above about 4.9%;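 further: 0% = median of compound wells and 100% = cells with positive control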
Target sequence (Q8TDV0 whole entry, looked up): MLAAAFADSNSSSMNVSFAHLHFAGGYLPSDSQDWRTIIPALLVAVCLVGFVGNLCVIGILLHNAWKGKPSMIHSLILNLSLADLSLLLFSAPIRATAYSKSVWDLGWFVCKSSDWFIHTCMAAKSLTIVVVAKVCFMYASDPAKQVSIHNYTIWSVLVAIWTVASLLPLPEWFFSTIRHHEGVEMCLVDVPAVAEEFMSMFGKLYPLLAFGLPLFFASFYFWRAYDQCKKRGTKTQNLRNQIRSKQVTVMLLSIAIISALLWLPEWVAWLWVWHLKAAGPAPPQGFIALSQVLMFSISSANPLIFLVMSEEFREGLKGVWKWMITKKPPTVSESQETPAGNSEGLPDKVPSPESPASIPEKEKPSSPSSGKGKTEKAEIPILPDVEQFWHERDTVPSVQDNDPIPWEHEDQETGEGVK
The depositor's hits bear a star; ! = not active in a repeat. Rows were chosen to be rich in hits. Some 3.5% of all compounds tested hit in one or more screens of this group.

SMILES	MITF primary	TEAD-YAP block	FBW7 activator	GPR151 ag
Cc1cccnc1NC(=S)NC(=O)c1ccccc1Br	10	-43	0	0
COc1ccc(N2C(N)=C(C#N)C(c3ccsc3)C3=C2CCCC3=O)cc1 (configuration not stated)	10	45*	0	1
CCCCN(CCCC)c1nc(N)ncc1[N+](=O)[O-]	3	34*	0	1
O=C1Nc2c(C(F)(F)F)cccc2C12SCCS2	8	34*	0	0
CCc1ccc(C(=O)COC(=O)CCC(=O)Nc2ccc([N+](=O)[O-])cc2)cc1	13	3	0	-1
CC(C)(C)c1ccc(C2CC(=O)C=C(O)C2)cc1 (configuration not stated)	18	54*	1	1
Cc1nc2ccccc2n1CC1CCN(CC(=O)Nc2ccc(F)cc2F)CC1	-7	55*	0	-1
COc1cc(OC)cc(C(=O)N2CCN(Cc3ccc(C)cc3)CC2)c1	47	0	0	0
CCn1c2ccccc2c2cc(NC(=O)C(=O)NCCCOC)ccc21	18	40*	0	-1
CCOC(=O)c1ccc(NC(=O)c2cccc(OCC)c2)cc1	-5	-18	0	-2
CC(=O)Oc1cc(OC(C)=O)c2c(=O)c(-c3ccc4c(c3)OCCCO4)coc2c1	3	70*	0	-1
COC(=O)c1c(C)oc2ccc(N(C(=O)c3ccncc3)S(=O)(=O)c3ccc(Cl)cc3)cc12	12	4	0	2
Cc1ccc(NC(=O)c2nc(-c3ccncc3)no2)c(Br)c1	2	-19	1	-2
OCCn1c(Cc2ccccc2)nc2ccccc21	4	98*	0	-11
O=C(Nc1ccc2c(c1)OCCO2)c1cc(Br)cc(Br)c1I	0	47*	0	0
CC1CCCCC1NC(=O)CCS(=O)(=O)c1ccc(Br)cc1 (configuration not stated)	1	1	0	0
Cc1cccc2c1N(C)/C(=C/c1cccc[n+]1C)C=C2	-3	9	0	2
Cc1cc2nnc(SCC(=O)NCc3ccco3)n2c2ccccc12	-5	48*	0	-3
CCS(=O)(=O)c1ncc(Cl)c(C(=O)Nc2cccc(Cl)c2C)n1	12	57*	0	1
Oc1c(Cl)cc(CN2CCN(c3cccc(C(F)(F)F)c3)CC2)c2cccnc12	38	70*	0	-1
CSCCC(NC(=O)C1CCC(C)CC1)C(=O)OCc1ccc([N+](=O)[O-])cc1 (configuration not stated)	14	5	0	-1
Cc1cc(N2CCCC2)c(C)cc1C=O	3	-11	0	3
CCOC(=O)c1cnc2c(C)cccc2c1Nc1cc(Cl)ccc1OC	-10	-3	0	0
C/C(CC(=O)Nc1ccc2c(c1)OCCO2)=N\NC(=O)c1ccc(Br)cc1	-3	-7	0	0
c1ccc2[nH]c(CNc3nc(Nc4ccc(-n5ccnc5)cc4)nc4c3ncn4C3CCCCC3)nc2c1	-9	-24	0	-2
SMILES	MITF primary	TEAD-YAP block	FBW7 activator	GPR151 ag
OC[C@H]1O[C@@H](Oc2cc(O)cc(/C=C/c3ccc(O)cc3)c2)[C@H](O)[C@@H](O)[C@@H]1O	5	12	0	2
COc1ccc(-n2ncc3c(Nc4cccc(F)c4)ncnc32)cc1	1	39*	0	4
O=C(NCCc1ccc(O)cc1)c1cnc(-c2ccccc2)s1	15	-18	0	1
COc1cc(C2C(C#N)=C(N)Oc3n[nH]c(-c4cccc([N+](=O)[O-])c4)c32)cc(OC)c1OC(C)=O (configuration not stated)	-6	-8	0	-1
CC1CCCCC1NC(=O)c1ccc(N2CCc3ccccc32)c([N+](=O)[O-])c1 (configuration not stated)	23	-5	0	1
COc1cc(Nc2nc(Nc3ccccc3)c3ncn(-c4ccsc4)c3n2)cc(OC)c1OC	8	4	0	-2
COc1ccc(CC(=O)Nc2ccc(Cl)cc2C(=O)O)cc1	3	1	0	-2
CC(=O)Nc1cc(-c2ccc(C)cc2)[nH]n1	19	-58	1.9*	0
COc1cc(C(=O)Nc2sc3c(c2C#N)CCC(C)C3)c(Br)c(OC)c1OC (configuration not stated)	4	34*	0	0
COc1ccc(NC(=O)/C=C/C(=O)O)cc1	4	-7	0	-2
Cc1nc(NCCC2=CCCCC2)c2cc(C)sc2n1	-1	41*	0	0
COc1cc(OC)cc(C(=O)N2N=C(C)CC2(O)C(F)(F)F)c1 (configuration not stated)	-14	50*	0	-1
C=CCOC(=O)C1=C(C)Nc2c(c(=O)n(C)c(=O)n2C)C1c1ccc(OC)c(OC)c1 (configuration not stated)	16	2	0	0
COC(=O)C1=C(C)NC2=C(C(=O)CC(C)(C)C2)C1c1cccc(OCc2ccccc2)c1 (configuration not stated)	-5	8	0	-2
Cc1ccccc1-c1nc2c(=O)n(C)c(=O)nc-2n(C)n1	3	91*	0	-2
Oc1ccc2cc(Br)ccc2c1Br	24	-6	2.1*	0
COc1cccc(C2=CC(c3cc(Br)ccc3F)n3nnnc3N2)c1 (configuration not stated)	4	46*	0	2
CCNc1nc2c(c(=O)[nH]c(=O)n2C)n1Cc1cccc(Br)c1	-3	4	0	3
CCCSc1nnc2c(n1)OC(c1cccc([N+](=O)[O-])c1)Nc1ccccc1-2 (configuration not stated)	7	-8	0	-1
O=C1CCCN1CCCNc1nc(-c2cccs2)nc2c1ncn2-c1ccsc1	14	55*	0	-1
Oc1ccc(/C=N/Nc2ccc(Cl)nn2)c(O)c1	55*	9	0	-4
CCC(=O)Oc1ccc(C(=O)Nc2ccc(N(C)C)cc2)cc1	-9	38*	0	-1
C[n+]1ccccc1/C=C1\Sc2ccccc2N1CCO	6	13	0	0
COc1ccc(N2CCN(C3CCCN(C(=O)C4CCCC4)C3)CC2)cc1 (configuration not stated)	12	1	0	-1
CCCOC(=O)C1=C(C)NC2=C(C(=O)CC(c3ccccc3)C2)C1c1ccc(OC)c(Br)c1 (configuration not stated)	-13	3	0	-1
Cc1c(Cl)cccc1N(CC(=O)Nc1ccccc1Cl)S(C)(=O)=O	-11	5	0	0
CN(C)CCNc1nc(-c2ccccc2)nc2ccccc12	-2	-14	0	0

Source: PubChem (The Scripps Research Institute Molecular Screening Center)
